Here are results for 23 compounds from PubChem BioAssay (NCATS).

Molecules are shown by their SMILES. Inconclusive results are not listed. Calls of active or inactive are those of the source. Calls follow the shape of the dose curve; as a rule, active = well fitted inhibition curve with a large enough effect; inconclusive = small, poorly fitted or top-dose-only effect; inactive = no such curve, though single readings can be large or run the other way.
Potency is read from the fitted curve at half-maximal effect.

The assay is described as follows: BET inhibitor-based combinations targeting novel dependencies in MECOM-rearranged (r) AML: HNT-34 cell line (AID 2202234). Also: nearly all actives have a fitted effect of over 35% in size.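 As to viability (% of control): plate controls were vehicle wells for no effect and cell-free wells for full effect.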 The note with it: HNT-34 AML viability, CellTiter-Glo luminescence, 48 h; series mostly up to 46 µM; viability (% of control): at the top concentration. The procedure, abridged: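 Cells were plated at 500 per well and exposed to each drug across an 11-point dose range for 48 hr at standard incubator conditions. Viability was read by CellTiter-Glo luminescence, and activity was expressed as AUC and per-cell-line Z-transformed AUC.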
A general note: In ATP-based viability assays light output follows the ATP content of the culture.
Take `CN(C)CCOc1ccc(-c2nc(-c3ccc4c(c3)CC/C4=N\O)c(-c3ccncc3)[nH]2)cc1`: the Potency was 14.8 µM (active).
In the case of `Nc1nc(Nc2ccc3c(c2)CC[C@@H](N2CCCC2)CC3)nn1-c1cc2c(nn1)-c1ccccc1CCC2`, the Potency is 7.42 µM (active).
In the case of `COc1ccc(-c2oc3ncnc(N)c3c2-c2ccc(NC(=O)Nc3cc(C(F)(F)F)ccc3F)cc2)cc1`, the Potency is 7.42 µM (active).
Still for that read-out and setting: the value for `OC1CCC(Oc2cccc3cnc(Nc4ccc5nc[nH]c5c4)nc23)CC1` (stereo not drawn) was 0.934 µM (active).
Still for that read-out and setting: the value for `O=C(NC[C@H](O)CO)c1ccncc1Nc1ccc(I)cc1F` was 0.468 µM (active); that for `C=CCN(/C=C1\C(=O)O[C@@H](COC)[C@]2(C)C1=C(O)C(=O)C1=C2[C@@H](OC(C)=O)C[C@]2(C)C(=O)CC[C@H]12)CC=C` was 20.9 µM (active); that for `N#Cc1ccc(-c2c(-c3ncn[nH]3)sc(N3CCOCC3)c2C#N)c(F)c1` was 10.5 µM (active).
On the same count and under the same terms, for `c1ccc(-c2cc(CCC3CCNCC3)c3ccccc3n2)cc1` the value was 20.9 µM (active).
Turning to `COc1cc(C(=O)NC(N)=Nc2ccc(C)c(NC(=O)c3ccc(-c4ccccc4)cc3)c2)cc(OC)c1OC`, the Potency is 18.6 µM (active).
`CC(=O)Nc1ccc(O)cc1`: the “viability (% of control)” value was 101% (inactive).
Consider `CN1C/C=C/CCOc2cccc(c2)-c2ccnc(n2)Nc2cccc(c2)C1`, for which the Potency is 0.417 µM (active).
Same read-out and setting: for `CN1CCN(Cc2ccc(Nc3ncc(Cl)c(Nc4ccccc4S(=O)(=O)N(C)C)n3)cc2)CC1` the value was 0.108 µM (active); for `O=C(Nc1ncc(SCCN2CCCC2)s1)[C@]1(c2ccc(S(=O)(=O)C3CC3)cc2)C[C@H]1C1CCCCC1`, 23.5 µM (active); for `Cc1cc2cc(Oc3ccnc(Nc4cccc(CS(=O)(=O)NCCN(C)C)c4)n3)ccc2[nH]1`, 13.2 µM (active).
Still for that read-out and setting: for `CNc1nc(-c2ccc3c(N)n[nH]c3c2)cc(N2C[C@@H](C(=O)NC3CCCCC3)CC[C@H]2C)n1` the value was 13.2 µM (active); for `Cc1ccc(-n2nc(C(C)(C)C)cc2NC(=O)NCc2cc(F)ccc2Oc2ccc3c(cnn3CCO)c2)cc1`, 0.296 µM (active).
The same measure, in the same setting: the value for `CCCN(CCC)C(=O)C1=Cc2ccc(-c3ccc(C(=O)N4CCCC4)cc3)cc2N=C(N)C1` was 18.6 µM (active); that for `C[C@]12CCCN1CC1=NNC(=O)c3cc(F)cc4[nH]c2c1c34` was 5.9 µM (active).
For `COc1cc(N2CCN(C)CC2)ccc1Nc1ncc2c(n1)N(C)c1ccccc1C(=O)N2`, the Potency was 26.3 µM (active).
For `CC(=O)N1CCC(Nc2cc(C(=O)NC[C@H](O)CN3CCc4ccccc4C3)ncn2)CC1`, the “viability (% of control)” value is 107% (inactive).
Regarding `CCN(CC)C(=S)SSC(=S)N(CC)CC`, the Potency was 0.332 µM (active).
In the case of `NC(=O)C1=C(O)[C@@]2(O)C(=O)C3=C(O)c4c(O)cccc4C[C@H]3C[C@H]2CC1=O`, the Potency was 8.33 µM (active).
With `O=S(=O)(Nc1ccc(-c2cccnc2)c2cccnc12)c1cccc(C(F)(F)F)c1`, the Potency was 4.17 µM (active).
